# Mtb bLac sens = beta-lactam sensitization of Mtb H37Rv, H37Rv; M. tuberculosis H37Rv growth with meropenem, percent inhibition; inhibition, % at 25 µM; hit rate 0.27% among 330,000; call rule not given here;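 also: growth measured after seven days incubation then overnight dye step; 0% = bacteria only wells and 100% = bacteria with antibiotic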
# GDH-TPI counter = GDH-TPI coupling enzyme inhibitors, primary screen, artefact control for M. tuberculosis FBA inhibitor project, biochemical, absorbance, full deck; hit rate 1.2% among 360,000; inhibition, % at 4.8 µM; GDH-TPI coupled enzyme counterscreen, NADH absorbance; AID 588335, 2011; in the data active = inhibition above about 30%;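 also: 0% = DMSO wells and 100% = wells lacking the enzyme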
# VHR inh abs = VHR1 phosphatase inhibitors, primary screen, biochemical, absorbance, uHTS; recombinant VHR phosphatase, pNPP absorbance; inhibition, % at 13.3 µM; hit rate 0.52% among 290,000; in the data active = inhibition above about 50%
# Target sequence (P51452 whole entry, looked up): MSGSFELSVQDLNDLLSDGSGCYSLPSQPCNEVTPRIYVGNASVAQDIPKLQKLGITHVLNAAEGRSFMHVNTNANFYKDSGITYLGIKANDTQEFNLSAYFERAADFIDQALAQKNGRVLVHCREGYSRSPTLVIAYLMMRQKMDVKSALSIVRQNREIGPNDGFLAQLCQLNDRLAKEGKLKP
# Mtb hypoxia inh = PubChem AID 1159583. hit rate 0.1% among 300,000. fluorescence inhibition, % (test concentration not listed). M. tuberculosis hypoxia-regulated fluorescent reporter, fluorescence; in the data active = fluorescence inhibition mostly above about 23%, no sharp cut-off; inactive = mostly below about 17%
# Mtb FBA inh = Mtb FBA enzyme inhibitors, primary screen, biochemical, fluorescence, strain H37Rv; Fructose-bisphosphate aldolase (Mycobacterium tuberculosis (strain ATCC 25618 / H37Rv)), …; purified M. tuberculosis FBA, fluorescence read-out; inhibition, % at 1 µM; hit rate 2.3% among 360,000; AID 588726, 2011; in the data active = inhibition above about 27%;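 also: 0% = vehicle and 100% = reference inhibitor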
# Active calls of the source: *; ? = inconclusive; nt = not tested or not shown; + = active, no number. An excerpt weighted towards active compounds, which were near 3.6% of everything screened.
SMILES,Mtb bLac sens,GDH-TPI counter,VHR inh abs,Mtb hypoxia inh,Mtb FBA inh
O=C(NN=C/C(Br)=C/c1ccccc1)C(O)c1ccccc1 (configuration not stated),nt,nt,nt,5,nt
CN1CCN(C(=O)/C(=C/c2cn(C)c3ccccc23)NC(=O)c2ccccc2)CC1,6,25,15,2,-11
COc1cc(C(=O)C(=O)c2ccc(OC)c(OC)c2)ccc1O,nt,32*,nt,5,-6
CC(C)=CCC/C(C)=C/CCC(C)=NO,nt,nt,nt,-1,nt
Cc1cc(C=NNC(=O)c2ccc(O)cc2)c(C)n1CC(C)C,nt,nt,nt,-6,nt
CCCNC(=O)c1oc2ccc3c(c2c1C)C=CC(C)(C)O3,91,4,-8,13,16
COc1ccc(CC(=O)N/N=C/c2ccc(-c3ccc(F)cc3)o2)cc1OC,60,45*,17,nt,0
CNC(=S)NN=Cc1ccc(OCc2ccccc2)c(Br)c1,nt,nt,nt,3,nt
O=c1cc(CN2CCCC2)c2c(ccc3ccccc32)o1,nt,nt,nt,nt,13
CN(C)C=Nc1nc2nccc(-c3ccc(F)cc3)n2n1,nt,nt,nt,-3,nt
Cc1ccsc1C=NNc1cn[nH]c(=O)c1Cl,nt,nt,nt,5,nt
CN=c1scc(-c2ccccc2F)n1N=C(C)c1cccnc1,nt,nt,nt,-8,nt
COc1ccc(-c2cc(C(F)(F)F)n3nc(C(=O)N4CCOCC4)nc3n2)cc1,nt,44*,-12,nt,0
O=C(NN=Cc1ccco1)c1cccc(N2CCCC2=O)c1,nt,nt,nt,8,nt
Cc1oc2c(CN3CCCC3)c(O)ccc2c(=O)c1Oc1ccccc1Br,?,24,8,-1,+
C/C(=C\c1cccs1)C(=O)c1c(C)cc(C)[nH]c1=O,0,53*,9,15,2
COCc1cc(C)nc2sc(C(=O)Nc3nccs3)c(N)c12,-6,25,17,4,3
COc1ccc(C2CC(c3ccccc3)Oc3cc(OC)cc(OC)c32)cc1 (configuration not stated),nt,nt,nt,0,nt
Cc1cc(C)cc(N(C(=O)c2csnn2)C(C(=O)NC2CCCCC2)c2cccnc2)c1 (configuration not stated),1,-3,53*,-12,2
O=C1OCCN1C(=O)[C@H]1[C@H](c2ccc(F)cc2)C(c2ccccc2)=NN1c1ccccc1,nt,10,nt,1,13
COC(=O)C1=C(C(=O)OC)C2N(C)c3ccc(OC)cc3[C@@]23CC(C(=O)OC)N(C(=O)CC(C)C)C3=N1 (some centres not stated),nt,nt,nt,8,nt
O=C1N=C(N2C=CC(=C3C=CNC=C3)C=C2)/C(=C/N=NC(=O)c2ccccc2O)S1,0,53*,34,nt,-5
COCCn1c(C)cc2c(c1=O)C(c1ccco1)C(C#N)=C(N)O2 (configuration not stated),-3,6,-13,-10,49*
O=C(NN=Cc1ccc(-c2ccccc2[N+](=O)[O-])o1)[C@H]1C[C@@H]1c1ccccc1,nt,nt,nt,-1,nt
COc1ccc(C(=O)N/N=C/c2ccc(OC)c(COc3ccccc3)c2)cc1,-15,37*,1,nt,4
SMILES,Mtb bLac sens,GDH-TPI counter,VHR inh abs,Mtb hypoxia inh,Mtb FBA inh
O=C(NN=Cc1ccccc1C(=O)O)c1cc(-c2ccc3c4c(cccc24)CC3)n[nH]1,nt,nt,nt,12,nt
O=C1CC(c2ccc(O)c(O)c2)Oc2cc(O)cc(O)c21 (configuration not stated),-6,31*,-17,nt,6
O=C1N=C2SCCN2/C1=C\c1ccc(Cl)cc1,8,19,56*,-4,0
C=CCOc1ccc(/C=C2\C(=N)N3N=C(S(=O)(=O)CC)SC3=NC2=O)cc1OC,10,14,8,48*,6
O=C(Nc1ccc2oc(-c3ccccc3F)nc2c1)c1ccccc1F,0,2,5,-3,3
O=C(c1cc2c(s1)-c1ccccc1OC2)N1CCC2(CC1)OCCO2,-3,40*,4,6,+
CCCn1nc2cc(C(=O)N(CC)c3ccc(OC)cc3)ccc2c1OCC,-1,0,34,11,40*
COc1ccc(-c2ccc(C#N)c(SCC(=O)OCc3ccccc3)n2)cc1OC,99,23,19,6,+
CNS(=O)(=O)c1cccc(C(=O)Nc2cccnc2)c1,-15,0,56*,nt,-8
Clc1cccc(-c2ccnc3nc(-n4cccc4)nn23)c1,9,6,21,0,11
